Results on seven compounds are retold here after PubChem BioAssay (Tox21).

Assay [1] deals with Progesterone receptor (Homo sapiens) (UniProt P06401). Briefly: qHTS assay to identify small molecule agonists of the progesterone receptor (PR) signaling pathway (AID 1346784; calls by dose curve; note: % is set by controls: 0 for no effect and ±100 for the full control effect; nearly all actives have a fitted effect of over 30% in size). A digest of the protocol:
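Seed PR-UAS-bla HEK 293T cells (2% charcoal-stripped FBS), incubate 6 hr at 37C; add compounds in DMSO, 16 hr at 37C; add LiveBLAzer B/G substrate, 2 hr RT; read fluorescence intensity.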

The nature of assay [2]: qHTS assay to identify small molecule antagonists of the TGF-beta/Smad signaling pathway - cell viability counter screen (AID 1346824). Note: % is set by controls: 0 for no effect and ±100 for the full control effect; nearly all actives have a fitted effect of over 50% in size. A digest of the protocol:
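SBE-bla HEK 293T cells were plated overnight at 37 C, then given compounds in DMSO plus TGF-beta1 (added as 0.25 ng/mL solution) for 5 hr. After the bla read, CellTiter-Glo was added to the same wells and luminescence read after 30 min at room temperature.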
For orientation: qHTS replaces the single test concentration by a dilution series.

A short description of assay [3]: qHTS assay to identify small molecule agonists of the TGF-beta/Smad signaling pathway - cell viability counter screen (AID 1346829). Note: top concentration of the series differs between compounds; % is set by controls: 0 for no effect and ±100 for the full control effect; nearly all actives have a fitted effect of over 45% in size. A digest of the protocol:
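In parallel with the Smad reporter read, viability of HEK 293T cells stably carrying SBE-bla is quantified by ATP luminescence following 5 hr compound treatment.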

Assay [4] is described as follows: qHTS assay to identify small molecule agonists of the TGF-beta/Smad signaling pathway (AID 1346859; active = well fitted activation curve with a large enough effect in the signal ratio in the repeat runs, not every such curve was filed as active; the % refers to the signal ratio; note: series mostly up to about 77 µM; % is set by controls: 0 for no effect and ±100 for the full control effect). In outline:
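Beta-lactamase reporter activity downstream of Smad binding elements was measured in stably transfected HEK 293T cells; compounds were incubated for 5 hr, substrate for 2 hr at room temperature.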

Assay [5] deals with Thyrotropin-releasing hormone receptor (Homo sapiens) (UniProt P34981). Briefly: qHTS assay to identify small molecule antagonists of the thyrotropin-releasing hormone receptor (TRHR) signaling pathway (AID 1346877; active = well fitted inhibition curve with a large enough effect in the repeat runs, not every such curve was filed as active; note: potency is the fitted concentration of half-maximal effect; for activity, negative = inhibition: series mostly up to about 51 µM; % is set by controls: 0 for no effect and ±100 for the full control effect). In outline: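 TRHR-expressing HEK293 cells loaded with calcium dye for 2 h at 37 C; compounds pre-incubated 5 min at room temperature before TRH challenge at 1 nM final. Intracellular calcium fluorescence read kinetically for 3 min; 15 concentrations in triplicate.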

For assay [6] the target is unchanged. Briefly: qHTS assay to identify small molecule agonists of the thyrotropin-releasing hormone receptor (TRHR) signaling pathway (AID 1346891; calls by dose curve; note: potency is the fitted concentration of half-maximal effect; for activation: series mostly up to about 58 µM; % is set by controls: 0 for no effect and ±100 for the full control effect). In outline:
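Overnight-plated (18 h, 37 °C, 5% CO2) TRHR-Hek293 cells; 2 h calcium dye at 37 °C; compound in DMSO; 3-min kinetic fluorescence read.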

The nature of assay [7]: Human pregnane X receptor (PXR) small molecule agonists, qHTS cell viability counter screen (AID 1346977). For activity change, negative = cytotoxicity: % is set by controls: 0 for no effect and ±100 for the full control effect. Note: nearly all actives have a fitted effect of over 50% in size. Note: potency is the fitted concentration of half-maximal effect. In outline: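 After a 5hr pre-incubation, PXR-Luc HepG2 cells received compounds plus positive control in DMSO and were kept 24hr at 37C. Cell viability was quantified by fluorescence from CellTiter-Fluor added for the final hour.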
A short description of assay [8]: Caspase-3/7 induction in HepG2 cells by small molecules, qHTS assay (AID 1346978). Note: nearly all actives have a fitted effect of over 15% in size. Note: potency is the fitted concentration of half-maximal effect. A digest of the protocol: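 Wild-type HepG2 cells (2,000/well) were settled 5 h at 37 C, 5% CO2, then exposed to compounds in DMSO for 17 h. Caspase-3/7 activity was read by luminescence 30 min after adding Caspase-Glo 3/7 reagent at room temperature.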
The nature of assay [9]: Caspase-3/7 induction in CHO-K1 cells by small molecules, qHTS cell viability counter screen (AID 1346979). Note: nearly all actives have a fitted effect of over 35% in size. Note: potency is the fitted concentration of half-maximal effect. A digest of the protocol:
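Multiplexed with Caspase-Glo 3/7 in CHO-K1 cells, this counter screen added CellTiter-Fluor after 16hr of compound exposure and recorded fluorescence 1hr later.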

A short description of assay [10]: Caspase-3/7 induction in CHO-K1 cells by small molecules, qHTS assay (AID 1346980). Note: nearly all actives have a fitted effect of over 15% in size. Note: potency is the fitted concentration of half-maximal effect. A digest of the protocol: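 Wild-type cells were seeded at 1,500 per well and settled 5 hr at 37 C, 5% CO2, then exposed to DMSO-dissolved compounds for 17 hr. Caspase-Glo 3/7 reagent was added, and luminescence was read after 30min at room temperature.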
Assay [11] is described as follows: Caspase-3/7 induction in HepG2 cells by small molecules, qHTS cell viability counter screen (AID 1346981). Note: nearly all actives have a fitted effect of over 30% in size. Note: potency is the fitted concentration of half-maximal effect. In outline: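 Wild-type HepG2 cells, 2,000/well, settled 5 hr at 37 C, 5% CO2 before compound addition. Viability read by CellTiter-Fluor fluorescence, reagent added after 16 hr compound exposure, then 1 hr at 37C, in the same wells as the caspase read.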

The target in assay [12] is Nuclear receptor subfamily 1 group I member 2 (Homo sapiens) (UniProt O75469). Briefly: Human pregnane X receptor (PXR) small molecule agonists, qHTS assay (AID 1346982). Note: nearly all actives have a fitted effect of over 35% in size. Note: potency is the fitted concentration of half-maximal effect. In outline: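 PXR-Luc HepG2 reporter cells (CYP3A4-driven luciferase) in 5% charcoal-stripped FBS medium, plated 5 h before compound addition, then treated 24 h at 37C. Luciferase read by ONE-Glo luminescence after 30 min at room temperature.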

Assay [13] concerns the target Cytochrome P450 2C19 (Homo sapiens) (UniProt P33261). Briefly: Cytochrome P450 Family 2 Subfamily C Member 19 (CYP2C19) small molecule antagonists: luciferase reporter qHTS assay (AID 1671197). Note: nearly all actives have a fitted effect of over 65% in size. Note: potency is the fitted concentration of half-maximal effect. In outline:
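Compounds were tested on CYP2C19 activity via proluciferin conversion to luciferin. The 37C, 1 h reaction followed NADPH addition; detection reagent stopped it.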
A general note: Reporter assays use an easily measured gene product as a stand-in for the process of interest.

Assay [14] deals with Cytochrome P450 2D6 (Homo sapiens) (UniProt P10635). Briefly: Cytochrome P450 Family 2 Subfamily D Member 6 (CYP2D6) small molecule antagonists: luciferase reporter qHTS assay (AID 1671196). Note: nearly all actives have a fitted effect of over 50% in size. Note: potency is the fitted concentration of half-maximal effect. A digest of the protocol: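 Cell-free P450-Glo system: CYP2D6 with proluciferin substrate was pre-incubated with compound for 10 min, then reacted with NADPH regeneration for 1 h at room temperature. Luciferin product was detected after 20 min, and data were reported as relative luminescence units.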

A short description of assay [15]: qHTS assay to identify small molecule agonists of the progesterone receptor (PR) signaling pathway - cell viability counter screen (AID 1346799; calls by dose curve; note: nearly all actives have a fitted effect of over 45% in size; note: potency is the fitted concentration of half-maximal effect). In outline:
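Using the same plates as the PR reporter screen, HEK293T PR-UAS-bla cells received compounds for 16 hr at 37C and were then lysed with CellTiter-Glo; luminescence was read 30 min later at room temperature.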

Assay [16] addresses Nuclear receptor subfamily 1 group I member 2 (Rattus norvegicus) (UniProt Q9R1A7). Briefly: Rat pregnane X receptor (rPXR) activation by small molecules, qHTS assay (AID 1346983). Note: % is set by controls: 0 for no effect and ±100 for the full control effect; nearly all actives have a fitted effect of over 20% in size. The settings on record: rPXR luciferase reporter cells, One-Glo luminescence, 24 h; max activation: stronger effect = higher value. In outline: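 Cell-based rPXR luciferase reporter assay, 2,000 cells per well, rested 5hr at 37 C before compound addition in DMSO, then 24 hr at 37 C. One-Glo reagent was added and luminescence read after 30 min at room temperature.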

The target of assay [17] is Nuclear receptor subfamily 1 group I member 2 (Homo sapiens) (UniProt O75469). Briefly: CYP3A4 induction through human pregnane X receptor (PXR) by small molecules, qHTS assay (AID 1346984). Note: potency is the fitted concentration of half-maximal effect; nearly all actives have a fitted effect of over 40% in size. A digest of the protocol:
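DPX-2 HepG2 cells carrying a PXR response element and CYP3A4-promoter luciferase construct, treated with compounds 24 hr at 37C. Then P450-Glo CYP3A4 Luciferin-IPA substrate (3uM final) for 3 hr at 37C, One-Glo added, luminescence read.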

Assay [18] is described as follows: qHTS assay to identify small molecule antagonists of the progesterone receptor (PR) signaling pathway - cell viability counter screen (AID 1346798). Note: potency is the fitted concentration of half-maximal effect; nearly all actives have a fitted effect of over 50% in size. In outline: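 Measures cytotoxicity in parallel with the PR antagonist reporter read: HEK293T PR-UAS-bla cells get compound and R5020 for 16 hr, and remaining viable cells are quantified by CellTiter-Glo luminescence.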

Values joined by “and” are separate entries in the source; they are usually repeats but may differ in a detail not shown here. Equal values may be shown once. Results filed as inconclusive are left out. Where a structure was tested more than once in an assay, its records may differ in their call. Active and inactive are the calls of the source. Unless noted, calls come from the whole dose curve; as a rule, active = well fitted curve in the direction sought with a large enough effect in the repeat runs; inconclusive = weak or mixed curves; inactive = no such curve, though single readings can be large; an effect the other way counts as inactive or inconclusive.

Chain of Thyrotropin-releasing hormone receptor (Homo sapiens) (P34981 whole entry, looked up): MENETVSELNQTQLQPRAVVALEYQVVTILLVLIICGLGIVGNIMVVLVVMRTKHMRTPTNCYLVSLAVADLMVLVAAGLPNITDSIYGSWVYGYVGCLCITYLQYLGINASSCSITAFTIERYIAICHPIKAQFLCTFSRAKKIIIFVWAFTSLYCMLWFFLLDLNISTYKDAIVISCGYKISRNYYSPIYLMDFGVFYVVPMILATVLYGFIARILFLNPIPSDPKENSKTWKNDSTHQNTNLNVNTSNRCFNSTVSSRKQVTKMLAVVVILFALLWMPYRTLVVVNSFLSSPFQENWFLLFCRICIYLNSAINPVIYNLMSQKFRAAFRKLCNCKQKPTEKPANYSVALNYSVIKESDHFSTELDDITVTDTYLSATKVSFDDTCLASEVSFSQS
Chain of Cytochrome P450 2D6 (Homo sapiens) (P10635 whole entry, looked up): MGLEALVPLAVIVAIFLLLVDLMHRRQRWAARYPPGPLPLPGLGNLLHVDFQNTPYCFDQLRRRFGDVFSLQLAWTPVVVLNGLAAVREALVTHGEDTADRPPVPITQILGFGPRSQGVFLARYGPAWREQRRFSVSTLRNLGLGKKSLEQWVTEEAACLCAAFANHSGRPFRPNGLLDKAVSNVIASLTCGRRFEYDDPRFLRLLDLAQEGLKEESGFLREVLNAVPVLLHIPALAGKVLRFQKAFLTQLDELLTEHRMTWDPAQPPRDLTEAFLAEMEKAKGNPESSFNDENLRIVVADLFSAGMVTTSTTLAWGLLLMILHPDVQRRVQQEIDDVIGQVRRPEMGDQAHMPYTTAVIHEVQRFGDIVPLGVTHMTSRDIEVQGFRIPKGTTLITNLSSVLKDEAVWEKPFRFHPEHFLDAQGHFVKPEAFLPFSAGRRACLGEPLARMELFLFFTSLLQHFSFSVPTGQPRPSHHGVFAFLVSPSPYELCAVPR
Chain of Progesterone receptor (Homo sapiens) (P06401 whole entry, looked up): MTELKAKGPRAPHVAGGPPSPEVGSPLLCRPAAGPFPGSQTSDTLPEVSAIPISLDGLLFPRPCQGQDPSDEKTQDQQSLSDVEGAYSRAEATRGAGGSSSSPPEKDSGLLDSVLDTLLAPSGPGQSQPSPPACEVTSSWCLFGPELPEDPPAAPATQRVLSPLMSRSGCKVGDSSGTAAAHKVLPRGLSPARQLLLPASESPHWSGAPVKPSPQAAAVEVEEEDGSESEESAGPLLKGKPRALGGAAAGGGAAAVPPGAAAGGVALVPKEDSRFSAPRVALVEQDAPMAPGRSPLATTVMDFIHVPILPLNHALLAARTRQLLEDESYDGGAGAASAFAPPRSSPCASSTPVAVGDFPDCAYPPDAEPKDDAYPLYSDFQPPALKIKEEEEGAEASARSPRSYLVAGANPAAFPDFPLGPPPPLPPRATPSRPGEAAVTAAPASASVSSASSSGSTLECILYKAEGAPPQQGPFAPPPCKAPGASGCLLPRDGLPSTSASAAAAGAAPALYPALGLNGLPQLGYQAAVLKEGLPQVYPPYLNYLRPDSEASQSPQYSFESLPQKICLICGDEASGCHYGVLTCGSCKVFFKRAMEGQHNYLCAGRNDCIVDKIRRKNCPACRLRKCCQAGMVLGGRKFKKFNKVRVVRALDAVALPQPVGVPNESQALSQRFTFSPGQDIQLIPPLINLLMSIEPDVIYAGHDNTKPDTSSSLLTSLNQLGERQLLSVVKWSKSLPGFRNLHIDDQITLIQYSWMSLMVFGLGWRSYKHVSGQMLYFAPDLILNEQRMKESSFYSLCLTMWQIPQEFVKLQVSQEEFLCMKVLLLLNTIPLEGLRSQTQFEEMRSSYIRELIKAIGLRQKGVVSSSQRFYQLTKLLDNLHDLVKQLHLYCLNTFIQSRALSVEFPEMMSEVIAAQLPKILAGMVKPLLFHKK
Chain of Cytochrome P450 2C19 (Homo sapiens) (P33261 whole entry, looked up): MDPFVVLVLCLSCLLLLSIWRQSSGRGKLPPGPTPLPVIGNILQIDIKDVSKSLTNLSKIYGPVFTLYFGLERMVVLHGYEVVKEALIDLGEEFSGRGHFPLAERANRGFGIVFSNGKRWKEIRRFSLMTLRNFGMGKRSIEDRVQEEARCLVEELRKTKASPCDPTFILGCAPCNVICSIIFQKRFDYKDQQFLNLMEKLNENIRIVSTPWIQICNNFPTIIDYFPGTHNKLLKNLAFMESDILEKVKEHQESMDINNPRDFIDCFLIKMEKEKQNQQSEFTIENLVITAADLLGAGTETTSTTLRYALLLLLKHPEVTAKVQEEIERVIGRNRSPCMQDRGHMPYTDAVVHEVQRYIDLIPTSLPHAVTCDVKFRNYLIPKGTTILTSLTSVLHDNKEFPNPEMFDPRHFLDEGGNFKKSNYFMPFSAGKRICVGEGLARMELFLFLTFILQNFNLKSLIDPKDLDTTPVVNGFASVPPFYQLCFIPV
Chain of Nuclear receptor subfamily 1 group I member 2 (Homo sapiens) (O75469 whole entry, looked up): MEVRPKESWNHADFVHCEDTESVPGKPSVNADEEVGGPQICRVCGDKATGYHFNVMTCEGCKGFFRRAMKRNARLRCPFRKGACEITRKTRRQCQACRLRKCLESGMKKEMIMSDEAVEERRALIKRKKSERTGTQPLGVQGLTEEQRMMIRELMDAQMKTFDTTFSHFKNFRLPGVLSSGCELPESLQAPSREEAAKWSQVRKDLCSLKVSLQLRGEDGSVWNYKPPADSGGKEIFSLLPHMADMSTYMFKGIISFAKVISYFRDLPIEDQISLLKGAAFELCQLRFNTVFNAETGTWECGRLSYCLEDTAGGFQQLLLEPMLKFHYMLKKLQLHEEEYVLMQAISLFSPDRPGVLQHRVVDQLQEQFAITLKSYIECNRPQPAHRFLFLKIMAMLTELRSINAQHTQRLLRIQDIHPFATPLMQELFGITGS
Chain of Nuclear receptor subfamily 1 group I member 2 (Rattus norvegicus) (Q9R1A7 whole entry, looked up): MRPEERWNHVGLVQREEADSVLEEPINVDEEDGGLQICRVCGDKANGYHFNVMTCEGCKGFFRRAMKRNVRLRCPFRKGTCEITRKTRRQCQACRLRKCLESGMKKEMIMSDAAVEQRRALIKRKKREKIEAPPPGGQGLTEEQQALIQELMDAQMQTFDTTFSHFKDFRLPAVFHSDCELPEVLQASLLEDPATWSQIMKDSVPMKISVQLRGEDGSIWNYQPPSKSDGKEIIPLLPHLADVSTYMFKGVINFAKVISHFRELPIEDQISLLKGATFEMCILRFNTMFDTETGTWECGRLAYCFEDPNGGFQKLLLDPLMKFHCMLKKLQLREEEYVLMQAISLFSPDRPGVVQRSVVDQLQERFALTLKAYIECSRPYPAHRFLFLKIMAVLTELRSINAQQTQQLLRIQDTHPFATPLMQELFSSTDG

For the compound `COC(=O)NCCC[Si](OC)(OC)OC`, the compound was called inactive in [1]. The Potency entry in assay [2], in assay [3], in [4], in [5], in [6] and in assay [7] was “inactive” each time. The Potency result in assay [8], in assay [9], in assay [10], in assay [11], in [12] and in [13] was “inactive” throughout.

On to `Nc1ccc2cc3ccc(N)cc3nc2c1`, for which the compound was called inactive in [1]. Also, the Potency result in [2] and in [3] was “inactive” in each case. Moreover, the Potency in [5] is 33.8 µM (active); in assay [6], 15.5 µM (active) and 13.5 µM (active); in [8], 30.6 µM (active) and 29.8 µM (active); in [10] it was 4.86 µM (active) and 11.9 µM (active); in assay [14], 39.9 µM (active); in assay [13], 71 µM (active) and inactive.

Consider `CC1CCCNC1` (configuration not stated), for which the call in assay [1] was inactive. The Potency entry in assay [2], in [3], in assay [4], in assay [5], in [6] and in assay [8] was “inactive” throughout. Besides, the Potency result in assay [9] and in assay [11] was “inactive” throughout. In addition, in assay [14], the Potency was 39.1 µM (active).

`CC(CN(C)C)CN1c2ccccc2CCc2ccccc21` (configuration not stated): the result in assay [1] was inactive. The Potency was 16.8 µM (active) in assay [15]; 26.6 µM (active) in assay [7]; 23.7 µM (active) in assay [12]; 8.91 µM (active) in [17]; 3.09 µM (active) in assay [14]. Besides, the Potency entry in assay [2], in assay [3], in assay [5], in assay [8] and in [10] was “inactive” in each case. For the same compound, in assay [16], the max activation was -1.19% (inactive).

Take `CN(C)c1ccc(N=NS(=O)(=O)O)cc1`: the outcome in [1] was inactive. In addition, the Potency result in assay [2], in assay [4], in assay [5], in assay [6], in assay [8] and in [10] was “inactive” throughout. The Potency in assay [7] was 20.4 µM (active); in assay [9] it was 33.8 µM (active); in [11], 25 µM (active); in [12], 21.7 µM (active); in assay [14], 7.94 µM (active).

Consider `COc1cc(C(C)C)c2c(c1)S(=O)(=O)N(COc1cc(=O)n3cccc(OCCN4CCCCC4)c3n1)C2=O`, for which the figures for the activation in assay [1], in assay [4] and in [6] were 8.35% [at 19 µM] (inactive), -2.24% [at 15.8 µM] (inactive) and -1.34% [at 11.8 µM] (inactive), respectively. For the same compound, the activity change, negative = cytotoxicity in [15] is 20.1% [at 19 µM] (inactive); in assay [3], 15.8% [at 15.8 µM] (inactive). Also, the activity, negative = inhibition in assay [5] was 0.273% [at 10.5 µM] (inactive). Moreover, the caspase activation in [8] was 0.878% [at 19 µM] (inactive). Besides, in assay [10], the caspase-3/7 activation is -0.224% [at 19 µM] (inactive). Besides, the Potency in [12] was 13 µM (active).

As to `C=CC(=C)CCC=C(C)C`, the compound was called inactive in assay [1]. Further, the Potency in [18] is 54.5 µM (active). In addition, the Potency entry in assay [2], in assay [3], in assay [4], in assay [7], in assay [8] and in [9] was “inactive” in each case. For the same compound, the Potency result in assay [10], in assay [11], in [12] and in assay [14] was “inactive” in each case.
